# Screens from PubChem.
# BAZ2B block: BAZ2B (human) inhibition; AlphaScreen BAZ2B-H3K14Ac peptide displacement; actives 4.4% (n = 360,000); Q9UIF8; Potency, µM (doses to about 114 µM), most hits filed as inhibitors; AID 504333; further: nearly all actives have a fitted effect of over 60% in size
#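 Multi-concentration screen (max 110 uM) measuring displacement of acetylated histone H3 peptide from BAZ2B by AlphaScreen, using 50 nM protein, 50 nM peptide and 10 ug/mL streptavidin donor plus Ni-chelate acceptor beads.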
# HP1b chromo inh: inhibitors of HP1-beta chromodomain binding to methylated histone tails; AlphaScreen HP1-beta / biotin-H3K9me3 peptide binding; actives 0.56% (n = 390,000); Potency, µM (doses to about 114 µM), most hits filed as inhibitors; P83916; further: nearly all actives have a fitted effect of over 70% in size
#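 HP1-beta protein (50 nM final) preincubated 30 min at room temperature with biotinylated H3(1-18)K9me3 peptide (50 nM) in PBS pH 7.4, 0.01% Tween-20, then compound added for 30 min. AlphaScreen streptavidin donor/nickel chelate acceptor beads (10 ug/mL final), 30 min dark, luminescence read.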
# JMJD2A Tudor inh: inhibitors of human JMJD2A Tudor domain. O75164. AlphaScreen JMJD2A-Tudor / H3K4me3 peptide binding. Potency, µM (top dose mostly 114 µM), usual class: inhibitors. actives 4.4% (n = 390,000). AID 504339; further: nearly all actives have a fitted effect of over 50% in size
# Sfp PPTase inh: inhibitors of Bacillus subtilis Sfp phosphopantetheinyl transferase. actives 3.5% (n = 310,000). AID 1490. Q9F4F7. Biochemical Sfp PPTase activity, qHTS. Potency, µM, most hits filed as inhibitors;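 further: the enzyme is Sfp with the accession as filed and its product quenches rhodamine fluorescence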
#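 Buffer: 50 mM Hepes-Na pH 7.6, 10 mM MgCl2, 0.01% Nonidet P-40, 0.01% BSA. Enzyme 15 nM, pre-exposed to compound 15 min; substrates then added and fluorescence change tracked over 30 min.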
# PLK1 PBD inh: PLK1 (human) polo-box domain binding inhibition; Potency, µM, hits mostly inhibitors; Plk1 PBD binding of FITC phosphopeptide, fluorescence polarization; actives 2.8% (n = 360,000); P53350; AID 720504; further: series mostly up to about 57 µM; nearly all actives have a fitted effect of over 65% in size
# Target sequence (P53350 whole entry, looked up, the tested form may be a part): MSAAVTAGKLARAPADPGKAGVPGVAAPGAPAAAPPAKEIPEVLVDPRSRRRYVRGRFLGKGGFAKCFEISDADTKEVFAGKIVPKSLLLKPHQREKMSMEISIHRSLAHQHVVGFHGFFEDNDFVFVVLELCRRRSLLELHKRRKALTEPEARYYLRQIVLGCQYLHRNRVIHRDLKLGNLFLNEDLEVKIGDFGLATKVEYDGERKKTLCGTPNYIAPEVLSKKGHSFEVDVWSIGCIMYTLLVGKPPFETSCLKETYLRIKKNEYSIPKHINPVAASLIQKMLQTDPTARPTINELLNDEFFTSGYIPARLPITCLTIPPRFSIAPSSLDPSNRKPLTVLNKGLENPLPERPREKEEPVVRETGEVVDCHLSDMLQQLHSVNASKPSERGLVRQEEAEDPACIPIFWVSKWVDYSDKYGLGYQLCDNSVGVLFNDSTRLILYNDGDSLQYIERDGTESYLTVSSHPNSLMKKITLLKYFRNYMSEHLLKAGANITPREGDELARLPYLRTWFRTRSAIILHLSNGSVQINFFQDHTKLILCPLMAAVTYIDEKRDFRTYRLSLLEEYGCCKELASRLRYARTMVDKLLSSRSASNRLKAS
# G9a inh: blocks human histone lysine methyltransferase G9a; Potency, µM (top dose mostly 102 µM), actives largely listed as inhibitors; AID 504332; Q96KQ7; actives 8.8% (n = 350,000); G9a H3K9 monomethylation, AlphaScreen, 2 h; further: nearly all actives have a fitted effect of over 75% in size
#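 Quantitative HTS format: methyltransferase activity on a biotin-tagged H3K9 peptide is measured by AlphaScreen, using a rabbit anti-monomethyl-H3K9 antibody with streptavidin donor and anti-IgG acceptor beads. Final levels are 20 nM enzyme, 500 nM peptide, 20 uM SAM; 2 h RT.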
# Hits are given with their value; . = inactive; ? = inconclusive; / = no result given; [ ] = another dose, or the depositor's remark. Compounds with a hit are over-represented: about 12% of the library has one in this group of screens. The call rests on the fitted dose curve; in most records, active means well fitted curve in the direction sought with a large enough effect; inconclusive means small, poorly fitted or top-dose-only effect, or another doubt; inactive means no such curve, though single readings can be large; an effect the other way counts as inactive or inconclusive.
SMILES,BAZ2B block,HP1b chromo inh,JMJD2A Tudor inh,Sfp PPTase inh,PLK1 PBD inh,G9a inh
N#CCCN(C(=O)COC(=O)CCNS(=O)(=O)c1ccccc1)c1ccccc1,.,.,.,/,.,.[2.33 µM]
COc1cc(OC)cc(-c2nnc(SCc3ccc(C(=O)O)cc3)o2)c1,.,.,.,50µM,19µM,40µM
COc1ccc(C2C(C(=O)O)c3ccccc3C(=O)N2C)cc1Br (configuration not stated),.,.,.,.,.,4µM
c1cc(CN2CCCNCCNCCCNCC2)ccc1CN1CCCNCCNCCCNCC1,/,/,/,.,/,/
Cc1cccc(NC(=S)NC2CCCCC2)n1,.,.,.,50.1µM,.,0.891µM
CSC(=Nc1ccc(Cl)cc1)N[n+]1ccccc1,.,.,.,.,.,2µM
O=C(CSc1ncn(-c2ccccc2)n1)Nc1nc(-c2ccccc2)cs1,.,.,.,.,.,.
COC(=O)c1cc2oc3ccccc3c2n1Cc1ccc(C)cc1,.,.,.,/,/,.
O=C(Nc1ncnc2nc[nH]c12)c1ccccc1,/,.,.,/,/,/
CCN(CC)S(=O)(=O)c1ccc(N2CCCC2)c(NC(=O)c2ccc(OC)cc2OC)c1,.,.,.,79.4µM,.,28.2µM
c1nnc(NC2=NCCC2)s1,.,.,8.91µM,?,.,?
CCOc1ccc2nc(NC(=O)c3ccc(OCC4CCCO4)cc3)sc2c1 (configuration not stated),.,.,.,?,.,44.7µM
Cc1cccc(NC(=S)N/C(=N/S(=O)(=O)c2ccccc2)c2ccccc2)c1,.,.,.,?,24µM,?
COc1ccc(-c2nc(CSCC(=O)NC3CCCc4ccccc43)c(C)o2)cc1OC (configuration not stated),?,.,?,.,.,45µM
COc1cc(O)c(C(CCN2CCN(c3ccccc3)CC2)c2cc(OC)c(OC)c(OC)c2)c(OC)c1 (configuration not stated),?,?,40µM,.,.,.
C=CCN1C=C/C(=C\C=C(C#N)C#N)c2ccccc21,3.2µM,?,22µM,.,.,?
C(=N\Nc1nc(N2CCCCC2)nc(N2CCCCC2)n1)/c1c[nH]c2ccccc12,39.8µM,.,35.5µM,.,.,?
COc1ccc(C2c3c(nc(C)[nH]c3=O)Oc3ccc4ccccc4c32)cc1OC (configuration not stated),/,/,.,/,/,/
COC(=O)c1ccccc1NC(=O)c1ccc2c(c1)CCN2S(=O)(=O)c1ccc(C)cc1,.,.,.,/,/,.
COC(=O)c1cc(S(=O)(=O)N2CCOCC2)ccc1Sc1ccccc1N,.,.,.,.,?,20µM
